# About 7,900 targets were measured; listed, in parts, are those with a hit and a random draw of the rest. About 0.6% of all pairs of compound and target were hits. Values without a mark were called inactive.
# Experiments:
# Test in all cases: log2 fold change, soluble protein after heating vs DMSO (PISA); higher = thermal stabilisation; K562 cells, 10 uM, 30 min; active = over 0.2 and 3.5 SD of the protein, either way, in both replicates (recomputed)
# [1] = compound: C1COCCN1CCN2C3=CC=CC=C3N=C2NC(=O)C4=CC(=CC=C4)[N+](=O)[O-] [IRAK-1-4 Inhibitor I]
# How it was run: (§1)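 K562 cells at 2×10^6 cells/mL were treated with 10 μM compound for 30 min. Aliquots were heated for 3 min across 48°C-58°C, pooled, and extracted in PBS with 0.5% NP-40 at 4°C; soluble protein was the supernatant after 21,000xg for 90 min. Soluble protein was quantified by TMTpro 16plex LC-MS/MS with channel sums equalised, and reported as log2 fold change in thermal stability against DMSO controls, with values from duplicates.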
# [2] = compound: C=CC(=O)N1CCC[C@@H](n2nc(-c3ccc(Oc4ccccc4)cc3)c3c(N)ncnc32)C1 [ibrutinib]
# How it was run: as §1
# [3] = compound: CC(=O)c1cnc2ccc(-c3cc(Cl)c(O)c(Cl)c3)nc2c1N[C@H]1CC[C@H](CN(C)C)CC1
# How it was run: as §1
# [4] = compound: CC(C)(C)Cn1c(N)nc2ccc(-c3[nH]c(C(C)(C)C)nc3-c3ccc(F)cc3)nc21 [ralimetinib]
# How it was run: as §1
# [5] = compound: CC(C)(O)CC(=O)NCCn1ccc2ncnc(Nc3ccc(Oc4cccc(C(F)(F)F)c4)c(Cl)c3)c21
# How it was run: as §1
# [6] = compound: CC(C)C1=C2N=C(C=C(N2N=C1)NCC3=CC=CC=C3)NCCCCCCN
# How it was run: as §1
# [7] = compound: CC(C)C[C@@H](C=O)NC(=O)[C@H](CC(C)C)NC(=O)[C@H](CC(C)C)NC(=O)OCc1ccccc1
# How it was run: as §1
# [8] = compound: CC(C)N(C[C@H]1O[C@@H](n2cnc3c(N)ncnc32)[C@H](O)[C@@H]1O)[C@H]1C[C@@H](CCc2nc3cc(C(C)(C)C)ccc3[nH]2)C1 [pinometostat]
# How it was run: as §1
# [9] = compound: CC1=C(C(CC(=O)N1)C2=CC=C(C=C2)C(F)(F)F)C(=O)NC3=C(C=C4C(=C3)C=NN4)F
# How it was run: as §1
# [10] = compound: CC1=C(C2=C(C=C1)C(=O)C3=CC=CC=C3N2CCCN)C
# How it was run: as §1
# Sequence of UniProt Q13057 (Q13057 whole entry, looked up): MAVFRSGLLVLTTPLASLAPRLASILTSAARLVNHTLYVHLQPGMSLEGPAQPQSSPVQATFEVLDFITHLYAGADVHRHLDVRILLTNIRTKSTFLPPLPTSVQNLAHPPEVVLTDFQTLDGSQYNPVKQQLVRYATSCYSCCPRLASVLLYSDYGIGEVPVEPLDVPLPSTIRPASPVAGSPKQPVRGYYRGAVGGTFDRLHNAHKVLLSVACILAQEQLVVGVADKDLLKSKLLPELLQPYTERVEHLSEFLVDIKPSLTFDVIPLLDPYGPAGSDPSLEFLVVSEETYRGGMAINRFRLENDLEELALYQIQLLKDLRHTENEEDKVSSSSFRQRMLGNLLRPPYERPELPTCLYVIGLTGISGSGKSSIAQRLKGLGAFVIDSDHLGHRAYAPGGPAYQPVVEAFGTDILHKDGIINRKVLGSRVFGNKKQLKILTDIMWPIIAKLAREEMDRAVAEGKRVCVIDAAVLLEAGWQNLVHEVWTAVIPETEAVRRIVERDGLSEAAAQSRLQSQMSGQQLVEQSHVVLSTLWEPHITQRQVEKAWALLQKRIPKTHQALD
# Sequence of UniProt P21127 (P21127 whole entry, looked up): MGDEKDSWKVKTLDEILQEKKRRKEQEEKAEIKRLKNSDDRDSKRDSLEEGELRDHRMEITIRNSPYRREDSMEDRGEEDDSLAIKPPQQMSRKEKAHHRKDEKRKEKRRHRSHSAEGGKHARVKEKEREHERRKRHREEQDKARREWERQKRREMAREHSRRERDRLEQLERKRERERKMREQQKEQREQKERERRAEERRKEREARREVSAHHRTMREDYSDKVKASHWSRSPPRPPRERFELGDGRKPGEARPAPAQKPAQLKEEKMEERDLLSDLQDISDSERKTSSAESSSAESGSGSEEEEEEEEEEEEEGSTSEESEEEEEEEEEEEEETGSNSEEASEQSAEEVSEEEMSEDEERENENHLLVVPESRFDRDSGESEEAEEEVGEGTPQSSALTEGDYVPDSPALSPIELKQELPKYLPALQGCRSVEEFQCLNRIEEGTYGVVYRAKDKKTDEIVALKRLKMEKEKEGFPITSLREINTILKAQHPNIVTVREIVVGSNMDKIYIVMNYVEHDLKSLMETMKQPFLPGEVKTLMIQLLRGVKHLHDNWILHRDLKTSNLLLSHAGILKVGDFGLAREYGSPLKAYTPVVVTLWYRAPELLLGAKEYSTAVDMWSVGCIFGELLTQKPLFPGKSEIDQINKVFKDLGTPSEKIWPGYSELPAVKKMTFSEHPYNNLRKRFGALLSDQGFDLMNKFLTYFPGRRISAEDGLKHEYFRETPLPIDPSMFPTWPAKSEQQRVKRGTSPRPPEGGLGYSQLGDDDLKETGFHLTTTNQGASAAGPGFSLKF
# Sequence of UniProt P27708 (P27708 whole entry, looked up): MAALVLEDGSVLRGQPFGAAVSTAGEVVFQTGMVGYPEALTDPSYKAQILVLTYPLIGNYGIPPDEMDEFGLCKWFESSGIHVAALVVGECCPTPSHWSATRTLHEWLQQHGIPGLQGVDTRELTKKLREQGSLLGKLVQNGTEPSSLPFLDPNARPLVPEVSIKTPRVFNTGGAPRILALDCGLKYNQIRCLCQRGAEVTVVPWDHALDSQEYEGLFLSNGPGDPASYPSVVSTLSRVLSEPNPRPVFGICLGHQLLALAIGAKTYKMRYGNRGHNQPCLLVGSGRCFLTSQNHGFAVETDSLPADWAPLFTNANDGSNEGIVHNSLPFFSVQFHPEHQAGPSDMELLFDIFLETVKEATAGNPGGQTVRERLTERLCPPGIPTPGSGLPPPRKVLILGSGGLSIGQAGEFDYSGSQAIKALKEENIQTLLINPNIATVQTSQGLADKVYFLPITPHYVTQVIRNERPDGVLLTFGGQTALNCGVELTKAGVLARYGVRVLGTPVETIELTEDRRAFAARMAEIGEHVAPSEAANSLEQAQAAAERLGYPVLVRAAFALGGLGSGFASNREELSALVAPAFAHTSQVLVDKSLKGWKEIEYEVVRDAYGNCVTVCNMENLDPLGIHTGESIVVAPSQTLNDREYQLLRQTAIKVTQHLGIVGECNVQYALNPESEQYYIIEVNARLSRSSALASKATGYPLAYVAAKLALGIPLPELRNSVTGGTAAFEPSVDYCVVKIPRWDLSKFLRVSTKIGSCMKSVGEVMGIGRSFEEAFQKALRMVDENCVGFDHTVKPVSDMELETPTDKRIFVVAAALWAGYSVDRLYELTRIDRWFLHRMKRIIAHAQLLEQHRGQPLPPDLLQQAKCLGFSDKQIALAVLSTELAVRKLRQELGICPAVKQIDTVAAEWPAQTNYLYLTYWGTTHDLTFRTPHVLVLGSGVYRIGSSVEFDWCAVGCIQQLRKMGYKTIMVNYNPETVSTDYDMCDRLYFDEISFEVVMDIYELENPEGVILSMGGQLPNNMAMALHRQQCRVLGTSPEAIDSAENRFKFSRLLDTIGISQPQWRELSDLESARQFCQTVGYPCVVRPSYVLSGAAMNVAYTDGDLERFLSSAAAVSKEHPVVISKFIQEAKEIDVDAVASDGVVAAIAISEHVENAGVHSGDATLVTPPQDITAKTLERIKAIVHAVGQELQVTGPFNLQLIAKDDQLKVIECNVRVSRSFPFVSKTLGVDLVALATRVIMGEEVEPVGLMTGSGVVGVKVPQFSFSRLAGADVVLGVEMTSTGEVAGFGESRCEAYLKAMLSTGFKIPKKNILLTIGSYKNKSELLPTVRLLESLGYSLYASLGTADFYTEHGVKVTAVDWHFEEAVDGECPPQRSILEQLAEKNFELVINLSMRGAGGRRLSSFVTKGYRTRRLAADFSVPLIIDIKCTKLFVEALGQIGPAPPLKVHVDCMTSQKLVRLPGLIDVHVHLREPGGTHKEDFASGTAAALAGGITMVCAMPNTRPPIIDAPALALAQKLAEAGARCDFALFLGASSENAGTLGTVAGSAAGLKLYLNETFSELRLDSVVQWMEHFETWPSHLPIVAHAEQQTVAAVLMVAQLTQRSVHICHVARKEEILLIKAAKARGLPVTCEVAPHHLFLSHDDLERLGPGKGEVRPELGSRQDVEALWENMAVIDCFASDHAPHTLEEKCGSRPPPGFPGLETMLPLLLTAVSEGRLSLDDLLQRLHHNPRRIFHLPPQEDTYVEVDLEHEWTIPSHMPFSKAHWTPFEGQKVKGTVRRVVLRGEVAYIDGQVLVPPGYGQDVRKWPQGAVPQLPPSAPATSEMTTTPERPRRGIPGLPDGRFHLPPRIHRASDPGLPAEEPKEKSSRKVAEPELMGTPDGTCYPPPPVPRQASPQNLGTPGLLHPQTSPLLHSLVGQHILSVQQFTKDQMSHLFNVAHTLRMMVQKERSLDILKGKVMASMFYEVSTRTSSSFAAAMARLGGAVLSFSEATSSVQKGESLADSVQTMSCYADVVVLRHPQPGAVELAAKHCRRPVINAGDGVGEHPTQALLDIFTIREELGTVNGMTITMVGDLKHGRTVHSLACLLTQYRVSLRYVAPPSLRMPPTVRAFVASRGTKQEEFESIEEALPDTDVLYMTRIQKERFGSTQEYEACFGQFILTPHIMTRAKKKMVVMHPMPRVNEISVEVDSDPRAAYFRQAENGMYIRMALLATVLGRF
# Sequence of UniProt Q86X83 (Q86X83 whole entry, looked up): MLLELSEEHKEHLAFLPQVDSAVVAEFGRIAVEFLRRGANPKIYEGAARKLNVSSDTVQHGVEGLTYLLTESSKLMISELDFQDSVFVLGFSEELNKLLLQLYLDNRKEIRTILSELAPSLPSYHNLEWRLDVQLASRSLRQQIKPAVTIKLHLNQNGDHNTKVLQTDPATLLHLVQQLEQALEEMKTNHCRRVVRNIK
# Sequence of UniProt Q9UNS2 (Q9UNS2 whole entry, looked up): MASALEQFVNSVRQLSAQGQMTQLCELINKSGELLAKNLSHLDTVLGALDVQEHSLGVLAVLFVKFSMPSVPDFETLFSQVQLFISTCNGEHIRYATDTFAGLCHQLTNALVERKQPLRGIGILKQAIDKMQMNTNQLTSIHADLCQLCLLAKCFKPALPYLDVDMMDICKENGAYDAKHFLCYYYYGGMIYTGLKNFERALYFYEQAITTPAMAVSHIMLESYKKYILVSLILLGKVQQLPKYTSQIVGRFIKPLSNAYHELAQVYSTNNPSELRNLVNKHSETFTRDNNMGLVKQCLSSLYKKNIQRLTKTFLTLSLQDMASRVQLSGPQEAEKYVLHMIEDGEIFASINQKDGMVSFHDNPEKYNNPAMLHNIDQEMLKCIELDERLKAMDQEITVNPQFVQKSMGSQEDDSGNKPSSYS
# Sequence of UniProt P46109 (P46109 whole entry, looked up): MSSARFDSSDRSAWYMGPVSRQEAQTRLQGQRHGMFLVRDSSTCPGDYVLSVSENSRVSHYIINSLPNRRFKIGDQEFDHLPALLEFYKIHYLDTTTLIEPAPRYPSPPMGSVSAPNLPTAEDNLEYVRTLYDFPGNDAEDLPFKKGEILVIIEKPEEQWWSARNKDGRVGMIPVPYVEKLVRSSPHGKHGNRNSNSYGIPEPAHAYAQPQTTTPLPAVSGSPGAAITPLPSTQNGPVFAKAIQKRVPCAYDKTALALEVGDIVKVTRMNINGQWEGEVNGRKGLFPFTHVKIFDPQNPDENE
# Sequence of UniProt P60033 (P60033 whole entry, looked up): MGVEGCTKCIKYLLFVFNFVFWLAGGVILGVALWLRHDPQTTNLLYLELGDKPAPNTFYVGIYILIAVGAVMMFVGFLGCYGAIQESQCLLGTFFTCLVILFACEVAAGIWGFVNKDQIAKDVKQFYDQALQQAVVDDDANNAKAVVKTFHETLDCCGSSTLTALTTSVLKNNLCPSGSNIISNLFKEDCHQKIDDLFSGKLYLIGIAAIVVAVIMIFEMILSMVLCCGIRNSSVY
Target,log2 fold change [1],log2 fold change [2],log2 fold change [3],log2 fold change [4],log2 fold change [5],log2 fold change [6],log2 fold change [7],log2 fold change [8],log2 fold change [9],log2 fold change [10]
C19orf53 (UniProt Q9UNZ5),-0.136,0.031,0.12,0.201,0.043,0.013,0.126,0.32,0.079,-0.546
CAD (UniProt P27708),-0.064,0.008,-0.402 (active),-0.06,-0.168,0.029,0.021,0.028,0.03,0.272 (active)
CD81 (UniProt P60033),0.027,0.007,-0.026,-0.045,-0.018,0.33,-0.122,-0.05,0.004,-0.01
CRKL (UniProt P46109),0.035,-0.102,-1.24 (active),-0.054,-0.004,0.042,0.057,-0.022,0.042,-0.008
CDK11B (UniProt P21127),-0.151,-0.026,2.34 (active),0.04,-0.006,-0.116,0.076,-0.11,-0.009,-0.366 (active)
CNOT2 (UniProt Q9NZN8),0.112,0.013,-0.045,-0.027,-0.038,-0.112,0.013,0.05,-0.005,0.059
COPS3 (UniProt Q9UNS2),0.029,0.011,-0.023,-0.096,-0.014,0.028,-0.065,-0.046,-0.007,-0.003
CHD4 isoform 2 (UniProt Q14839),-0.198,-0.106,-0.215,0.112,-0.067,-0.313 (active),0.045,0.07,0.013,-0.057
CAVIN1 (UniProt Q6NZI2),-0.064,-0.002,0.011,0.393,0,-0.156,-0.011,0.2,0.06,-0.437 (active)
COASY isoform 2 (UniProt Q13057),0.039,0.004,-0.016,-0.032,-0.063,0.037,-0.02,0.005,-0.018,0.079
CPSF1 (UniProt Q10570),-0.006,-0.007,0.064,0,0.036,-0.009,0.075,0.142,0,-0.093
COMMD2 (UniProt Q86X83),-0.009,-0.038,-0.119,-0.023,-0.179,-0.271,0.007,0.037,0.008,0.01
CCZ1 (UniProt P86791),0.063,-0.001,-0.039,-0.051,-0.05,-0.287 (active),0.025,0.012,-0.007,0.006
CDK5RAP1 (UniProt Q96SZ6),-0.067,0.018,0.111,-0.057,-0.055,-0.066,-0.015,0.025,-0.038,0.099
COPS4 (UniProt Q9BT78),0.015,0.043,0.01,-0.004,-0.014,0.009,-0.008,-0.048,-0.019,0.028
